Only some compounds are listed: those with a hit (about 7.5% of all), similar ones and a draw of the others.
HCV inh = qHTS Assay for Inhibitors of Hepatitis C Virus (HCV) | Huh7.5.1 HCVcc-Cre infection, luciferase reporter, 44 h | Potency, µM (doses to about 41.8 µM), inactives show top-dose activity change, negative = inhibition, actives largely listed as inhibitors | 340,000 compounds, 3.4% hits; also: potency is read from the fitted curve at half-maximal effect
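Cells seeded at 1,000/well and cultured 4 h, then compounds added followed by HCVcc-Cre virus (~0.5 moi). After 44 h further culture, luciferase substrate was added, plates held 15 min at room temperature, and luminescence read for 15 sec.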
Vaccinia Venus = qHTS for Stage-Specific Inhibitors of Vaccinia Orthopoxvirus: Venus Reporter Primary qHTS | Vaccinia virus Venus reporter expression, fluorescence | Potency, µM (series often up to 36.5 µM), for inactives: top-dose activity change, negative = inhibition, usual class: inhibitors | 330,000 compounds, 0.46% hits; calls by dose curve; tested in A549 cells; also: potency is read from the fitted curve at half-maximal effect; nearly all actives have a fitted effect of over 30% in size
FMDV inh = High Throughput Screening for Foot and Mouth Disease Virus Antivirals. 410,000 compounds, 1.2% hits. FMDV antiviral cell-based qHTS. Potency, µM (series often up to 57.9 µM), for inactives: top-dose activity change, negative = inhibition, usual class: inhibitors; calls by dose curve; tested in HEK293T cells; also: read-out not given here; potency is read from the fitted curve at half-maximal effect; nearly all actives have a fitted effect of over 45% in size
Vaccinia mCherry = qHTS for Stage-Specific Inhibitors of Vaccinia Orthopoxvirus: mCherry Reporter Primary qHTS | Potency, µM (top dose mostly 36.5 µM), without a hit: top-dose activity change, negative = inhibition, most hits filed as inhibitors | 310,000 compounds, 0.63% hits | Vaccinia virus mCherry reporter infection, fluorescence; calls by dose curve; tested in A549 cells; also: potency is read from the fitted curve at half-maximal effect; nearly all actives have a fitted effect of over 35% in size
HCMV antiviral = qHTS Assay for inhibitors of the human cytomegalovirus (HCMV); HFF cells, HCMV-luciferase reporter, 72 h; stronger effect = lower value; activity change, negative = inhibition, % at 57.5 µM; 410,000 compounds, 4.5% hits; AID 1259415, 2018; in the data active = activity change below about -60%; inconclusive = no clear call, values can overlap the other calls; inactive = above about -39%
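Two compound doses tested in HFFs infected with HCMV-luciferase, MOI 1 PFU/cell, 72 h at 37C. Lysate luminescence read with OneGlo; data normalized against buffer-only and 10uM Salinomycin inhibitor controls.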
Giardia FBPA inh = qHTS Assay for Inhibitors of Fructose-1,6-bisphosphate Aldolase from Giardia Lamblia; A8B2U2; purified Giardia FBPA; Potency, µM (series often up to 59.6 µM), for the others: top-dose activity, negative = inhibition, actives largely listed as inhibitors; 290,000 compounds, 0.71% hits; AID 2451, 2010; also: potency is read from the fitted curve at half-maximal effect; nearly all actives have a fitted effect of over 55% in size
Target sequence (A8B2U2 whole entry, looked up): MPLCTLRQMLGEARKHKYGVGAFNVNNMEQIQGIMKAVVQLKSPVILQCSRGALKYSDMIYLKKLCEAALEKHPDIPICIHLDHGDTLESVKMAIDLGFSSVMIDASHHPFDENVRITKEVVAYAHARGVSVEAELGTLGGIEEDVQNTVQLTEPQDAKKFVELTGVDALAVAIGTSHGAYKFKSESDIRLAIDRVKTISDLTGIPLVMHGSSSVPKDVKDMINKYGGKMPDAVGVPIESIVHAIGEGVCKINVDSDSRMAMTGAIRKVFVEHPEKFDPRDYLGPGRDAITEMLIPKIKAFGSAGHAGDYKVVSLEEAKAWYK
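40 nM FBPA preincubated 10 min at RT with compound (up to 57.5 uM final), then substrate plus GAPDH/TPI/NAD/arsenate coupling and diaphorase/resazurin added. Fluorescence read after 20 min at RT, 525/598 nm.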
* hit, by the source's call; i = inactive; ? = inconclusive; · = no result given; + = active, no number; ! = not confirmed by another sample; [ ] = remark or other dose. Unless noted, calls follow the shape of the dose curve; as a rule, active = well fitted curve in the direction sought with a large enough effect; inconclusive = small, poorly fitted or top-dose-only effect, or another doubt; inactive = no such curve, though single readings can be large; an effect the other way counts as inactive or inconclusive. % is scaled to controls: 0 for no effect and ±100 for the full control effect.

SMILES	HCV inh	Vaccinia Venus	FMDV inh	Vaccinia mCherry	HCMV antiviral	Giardia FBPA inh
O=C(Cn1nc(C(F)(F)F)cc1C1CC1)NCc1ccccc1F	-14.1%	1.3%	-15.5%	i	-68.6*	-1.6%
CCn1c(=O)c2cc(C(=O)N(C)c3cc(C)ccc3OC)sc2c2ccccc21	12.6µM*	·	-47.2%	·	0.0	-1.7%
O=C(Nc1ncccn1)c1cc([N+](=O)[O-])cc([N+](=O)[O-])c1	15.3%	-2.7%	-13.9%	-13.7%	7.4	-6.9%
Cc1cc(Nc2cccc(Cl)c2)nc2ccc(NC(=O)COc3ccc(Cl)cc3)cc12	·	-9.9%	-18.4%	-9.3%	-106.1*	·
CCOc1ccccc1N(CC)C(=O)c1cc2c(=O)n(CC)c3ccccc3c2s1	·	?	?	?	-70.2*	·
CCOc1ccc(S(=O)(=O)c2c(C(=O)c3ccc(C)c(C)c3)cnc3ccccc23)cc1	·	-9.6%	-22.5%	-14.5%	-3.4	·
Nc1nnnn1/N=C/C(Br)=C/c1ccccc1	10µM*	?	14.1µM*	?	8.9	-10.7%
CN(C)CCCOc1ccc2c(c1)Sc1ccccc1CC2=O	10µM*	-8.7%	-18.5%	i	-16.8	?
COc1ccc(-n2c(/C=C/c3ccc(O)cc3)nc3ccccc3c2=O)cc1	?	·	?	·	?	-0.6%
CCCc1nc(SCC(=O)N2CCC(Cc3ccccc3)CC2)c2c(=O)n(C)c(=O)n(C)c2n1	10µM*!	-14.4%	?	-12.5%	-22.8	8.1%
Cc1ccc(C(=O)NCCCNC(=O)Cc2ccc(Cl)cc2)cn1	15.7%	-11.4%	-9.9%	-14.2%	-10.1	·
CCOC(=O)Nc1ccc(C)cc1NC(=O)OCC	-26.8%	0.8%	-10.3%	-7.4%	0.3	-1.4%
Cn1cccc1/C=N/NC(N)=S	0.8%	?	-2.3%	-23.9%	-4.3	?
NCCc1c(-c2ccccc2)n(-c2ccccc2)c2ccccc12	11.2µM*	?	-22.7%	?	-3.9	2.4%
COc1ccc(NC(=O)CN2CCOCC2)cc1S(=O)(=O)N1CCCCC1	27.0%	-11.1%	13.6%	-15.1%	17.5	·
Cn1ccc(NC(=O)CCl)n1	?	?	?	?	-99.0*	-6.0%
COc1cccc(-n2c(/C=C/c3ccc(O)c(O)c3)nc3ccccc3c2=O)c1	-18.9%	395.5%	-18.8%	?	16.0	-26.6%
O=C(NNC(=O)c1csc(-c2cccs2)n1)c1ccc(Cl)cc1	·	-10.5%	9.5%	7.4%	-103.2*	·
CCc1ccc(N/C(SC)=C(/C#N)C(N)=O)cc1	-19.6%	-17.1%	-13.1%	-6.0%	6.9	-1.2%
COc1cccc(-c2nc(-c3ccccn3)no2)c1	?	·	20µM*	·	-61.3*	·
Cc1ccc(C(=O)COc2ccccc2C(=O)Nc2ccccc2)cc1	15.8µM*	-3.4%	?	i	18.6	1.4%
OC1CCCN(CC(O)COc2ccc(-c3ccccc3)cc2)C1 (stereo not drawn)	?	3.7%	10.9%	-15.4%	-0.9	4.7%
CC(C)c1ccc(NC(=O)Cc2ccc(NC3=NC4CS(=O)(=O)CC4S3)cc2)cc1 (stereo not drawn)	1.9%	-5.2%	16.9%	-27.3%	20.1	?
Cc1ccc(C(=O)N2CCCCC2)cc1NC1=C(Cl)C(=O)N(Cc2ccccc2)C1=O	?	·	?	·	-66.3*	·
Cc1ccc(CC(NC(=O)c2ccccc2)C(=O)N2CCCC2C(=O)O)cc1 (stereo not drawn)	16.9%	·	2.3%	·	-107.1*	-8.6%
SMILES	HCV inh	Vaccinia Venus	FMDV inh	Vaccinia mCherry	HCMV antiviral	Giardia FBPA inh
COc1ccccc1CNC(=O)C1(C)CCN1C(=O)C1(c2ccccc2)CC1 (stereo not drawn)	·	-4.2%	-18.7%	-18.4%	-25.1	·
CSc1nnc(CCNC(=O)/C=C/c2cccc(F)c2)n1-c1ccc(F)cc1	·	-13.7%	-14.5%	i	·	·
CCOC(=O)/C(C#N)=C1/C=C(C)NC(c2ccccc2O)=N1	?	10µM*	?	?	-103.4*	-14.2%
CCOc1cc(CNC(=O)c2ccccc2NC(=O)c2nsc3ccccc23)ccc1OC	·	-24.7%	-19.5%	-12.2%	-81.6*	·
Cc1ccc(S(=O)(=O)n2nccc2-c2c(-c3ccc(Cl)cc3)noc2C)cc1	14.1µM*	1.3%[7.34 µM]	-20.3%	?	-95.9*	5.3%
O=C(N/N=C/c1cc([N+](=O)[O-])ccc1O)c1cccc(N2CCCC2=O)c1	?	-1.8%	11.5%	6.31µM*	11.2	?
CC1CCN(c2ccccc2NC(=O)c2cc([N+](=O)[O-])ccc2N2CCOCC2)CC1	?	-17.8%	?	i	-92.8*	9.1%
COc1ccc(OCc2cc(C(=O)NCCN3CCCC(O)C3)no2)c(Cl)c1 (stereo not drawn)	?	-10.8%	-2.3%	i	46.7	·
COc1ccc(Cn2c(CO)cnc2SCC(=O)NCc2ccco2)cc1	·	-2.5%	6.8%	11.7%	11.2	·
CCOC(=O)C(C(C)=O)c1c(Br)c(O)c(O)c2c(C(=O)c3ccc(C)cc3)coc12 (stereo not drawn)	·	12.6µM*	-29.1%	12.6µM*	-96.1*	?
CS(=O)(=O)CC[C@@H](C(=O)NCCc1ccccc1)N1Cc2ccccc2C1=O	·	0.5%	7.8%	-5.8%	-1.5	·
Nc1c(C2CCCCC2)c(=O)on1C(=O)c1ccccc1	16.1%	-0.9%	2.1%	-10.1%	-33.3	·
COc1ccc(NC(=O)CN2CCCC2c2cccs2)cc1S(=O)(=O)N1CCCCC1 (stereo not drawn)	?	·	39.8µM*	·	?	·
O=C(CSc1nnc2ccc(-c3ccc(F)cc3)nn12)N1CCOCC1	15.3%	-25.3%	1.9%	?	-20.3	·
COc1ccc(C(C)(O)c2nc(-c3ccncc3)cs2)cc1 (stereo not drawn)	·	-22.5%	?	-17.4%	-37.7	·

Source: PubChem (National Center for Advancing Translational Sciences (NCATS))
